CYP2C19 act: cytochrome P450 2C19 (human) activation | P33261 | recombinant CYP2C19, luciferin-H EGE luminescence; active compounds read high; 0 = fully inhibited enzyme, 1 = untreated enzyme | activation factor at 5 µM | 96,000 tested, under 10 active | AID 1025;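 active means activation factor of at least 2 at 5 µM in the primary screen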
Target sequence (P33261 whole entry, looked up): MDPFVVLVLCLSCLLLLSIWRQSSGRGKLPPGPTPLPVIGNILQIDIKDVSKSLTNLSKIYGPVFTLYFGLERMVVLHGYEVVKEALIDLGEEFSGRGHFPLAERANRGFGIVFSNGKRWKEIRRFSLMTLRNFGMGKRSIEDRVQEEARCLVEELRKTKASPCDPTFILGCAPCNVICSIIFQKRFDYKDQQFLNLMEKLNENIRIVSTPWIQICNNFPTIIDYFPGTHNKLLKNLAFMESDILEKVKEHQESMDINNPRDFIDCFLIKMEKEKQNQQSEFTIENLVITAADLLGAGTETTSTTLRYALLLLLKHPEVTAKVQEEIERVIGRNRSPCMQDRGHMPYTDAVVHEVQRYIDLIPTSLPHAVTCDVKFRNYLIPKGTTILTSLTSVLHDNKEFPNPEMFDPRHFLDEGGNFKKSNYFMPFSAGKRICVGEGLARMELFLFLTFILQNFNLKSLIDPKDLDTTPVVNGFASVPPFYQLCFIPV
CYP2C9 act: CYP2C9 (human) activation | recombinant CYP2C9, luciferin-H conversion, luminescence; active compounds read high; factor 1 = untreated enzyme, 0 = blocked | activation factor at 5 µM | 96,000 tested, 1.4% active | AID 1024;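 active means activation factor of 2 or more for CYP2C9 at a 5 µM dose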
Cav3 T inh: human Cav3.2 channel inhibition, primary screen | O95180 | Cav3.2-expressing cells, Fluo-4 calcium fluorescence FDSS; active compounds read low | B-score at 10 µM | 100,000 tested, 4% active | AID 449739;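 active means single-dose well whose peak fluorescence ratio is a statistical outlier from its plate by either plate-standardised score or position-corrected B-score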
CYP2C9 inh: human CYP2C9 inhibition. P11712. CYP2C9 Supersomes, luciferin-H conversion, luminescence. inhibition, % at 5 µM. 96,000 tested, 20% active. AID 777;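 active means blocking of liver enzyme CYP2C9 beyond about 50% at 5 µM, limit read from the data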
CYP2C19 inhib: inhibitors of human CYP2C19; P33261; CYP2C19 Supersomes, luciferin-H EGE luminescence, 30 min; inhibition, % at 5 µM; 96,000 tested, 21% active;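 active means CYP2C19 inhibition above a set limit at 5 µM in the primary screen, cut at about 50% in these data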
Hits are given with their value; - = inactive; . = no result shown. Most compounds without a hit are left out; they make up all but 27% or so of the library.

SMILES	CYP2C19 act	CYP2C9 act	Cav3 T inh	CYP2C9 inh	CYP2C19 inhib
O=C(NC1CCCCC1)NC1CCN(C(=S)NCc2ccco2)CC1	-	-	-	-	-
CCN(CC)c1ccc(NC(=O)OC)cc1	-	-	-	63	-
CCC(C)NC(=O)c1ccccc1NC(=O)Nc1ccccc1 (stereo unspecified)	-	-	-	-	-
O=S(=O)(Cc1ccccc1)N1CCCC(c2nc(-c3ccc(F)cc3)no2)C1 (stereo unspecified)	-	-	-	-	-
COc1ccc(CCNC(=O)CSc2cn(Cc3cccc(C)c3)c3ccccc23)cc1OC	.	.	-4.3	.	.
C=CCn1c(SCC(=O)NCCOC)nc2scc(-c3ccco3)c2c1=O	-	-	-	83	78
Cc1cc(C)c2c(-n3cccc3)c(NC(=O)OC(C)C)sc2n1	-	-	-	-	-
CCNc1ccccc(C(=O)/C=C/c2ccc3c(c2)OCO3)c1=O	-	-	-	-	85
O=C(NCc1cccs1)c1csc2ccccc12	-	-	-	-	85
COc1ccc(/C=N/NC(=O)c2ccc3ccccc3c2)cc1OS(=O)(=O)c1ccc(NC(C)=O)cc1	-	-	-	87.4	78.0
Cc1cccc(-c2cc3nc4c(c(N5CCCC(O)C5)n3n2)CCC4)c1 (stereo unspecified)	-	-	-	98	87
CC(=O)NC(=S)Nc1ccc(NC(=O)COc2ccc(Cl)cc2)cc1	-	-	-	-	-
CCOC(=O)c1cnn2c(C(F)(F)F)cc(-c3ccccc3)nc12	-	-	-	54	-
O=C(CCCC(=O)OCC1CCCO1)OCC1CCCO1 (stereo unspecified)	-	-	-	-	-
CC(C)Oc1snc(Cl)c1C(N)=O	-	-	.	-	-
CCn1ncc(C2=NOC(C(=O)NCc3ccc(Cl)cc3)C2)c1C (stereo unspecified)	-	-	.	50	66
Cc1cc(C)n2nc(SCc3nnc(SCc4ccccc4Cl)s3)nc2n1	-	-	-	-	-
CC(C)CNC(=O)C1CCN(c2ccc(S(=O)(=O)N3CCOCC3)cc2Cl)CC1	-	-	-	56	-
COc1ccccc1N1CCN(c2nc(C)nc3c2oc2ccccc23)CC1	-	-	-	-	-
CCOC(=O)CNC(=O)CSc1nc(NCc2ccccc2)nc(N(C)C)n1	-	-	-	-	53
Cn1c2ccccc2c2ncn(Cc3ccco3)c(=O)c21	-	-	-	60	69
COc1cc(N=c2ssnc2Cl)cc(OC)c1OC	-	-	.	89	-
COc1cc(-c2nc3cnccn3c2Nc2ccc3c(c2)OCCO3)ccc1O	-	-	-	-	-
Cc1cccc(CS(=O)(=O)c2nnc([C@H](Cc3ccccc3)NC(=O)OC(C)(C)C)o2)c1	-	-	-	56	-
Cc1nc2ccc(NC(=O)c3cccs3)cc2c(=O)n1Cc1ccc(Cl)cc1	-	-	-	68.5	79.0
SMILES	CYP2C19 act	CYP2C9 act	Cav3 T inh	CYP2C9 inh	CYP2C19 inhib
CCOC(=O)Cn1ncc2c(=O)oc3ccccc3c21	-	-	-	-	-
O=c1[nH]c2ccc(S(=O)(=O)N3CCN(c4ccccc4F)CC3)cc2s1	-	-	-	-	-
COc1ccc(-c2cnn(C3CCS(=O)(=O)C3)c2N)cc1 (stereo unspecified)	-	-	-	-	-
CC(C)=CC(=O)NCc1c(Cl)cccc1-n1cccc1	-	-	-	-	-
COc1ccc(S(=O)(=O)NCCSCc2cccs2)cc1	-	-	-	-	94
COC(=O)c1cccc(NC(=S)NCCC2=CCCCC2)c1	-	-	-	-	-
CC(C)CCn1c(=O)c2ccccc2c2ccccc2c1=O	-	-	-	80	86
Cn1c(-c2ccc(Br)o2)nc2ccccc21	-	-	.	-	74.8
COc1cc2c(cc1OC)-c1cc(NC3CCCCCCC3)nc(=O)n1CC2	-	-	-	51	-
O=C(NCCOC(=O)c1ccccc1C(=O)OCCNC(=O)c1cccnc1)c1cccnc1	-	-	-	68	96
CCCCC1CCC(C(=O)Nc2ccccc2)CC1 (stereo unspecified)	-	-	-	-	-
Cc1ccc(S(=O)(=O)C2(C(=O)N3CCN(C4CCCCC4)CC3)CC2)cc1	.	.	-5.2	.	.
CC[C@@H]1[C@H]2CCCC(=O)N3CC[C@@H](C[C@H]1O)[C@@H]23	.	.	-	.	.
COCCNC(=O)C1CCN(S(=O)(=O)c2ccccc2)CC1	-	-	-	-	-
CCc1ccc(C(=O)N2CCN(c3ccc(F)cc3)CC2)s1	-	-	-	-	87
CN(C)c1nc(NCc2ccccc2)nc(N/N=C/c2ccc(Cl)cc2Cl)n1	-	-	-	-	-
Cc1ccc(-c2nc(CCN3C(=O)c4ccccc4C3=O)cs2)cc1	-	-	-	-	52
c1ccc2c(c1)nnn2Cc1nnc2sc(-c3ccncc3)nn12	-	-	-	56.9	78.4
COC(=O)CSc1nc2nc(C)cc(C)n2n1	-	-	-	-	-
COc1ccc(-c2nc(CS(=O)CC(=O)NCc3ccc4c(c3)OCO4)c(C)o2)cc1 (stereo unspecified)	-	-	-	-	-
CCc1ccccc1NC(=O)N1C2CCCC1CC(NC(C)=O)C2 (stereo unspecified)	-	-	-	-	-
CCNC(=S)N(Cc1ccc(OC)cc1)C1CC(=O)N(c2ccc(OCC)cc2)C1=O (stereo unspecified)	-	-	-	-	-
CCn1ccc(C(=O)Oc2ccc(Cl)cc2)n1	-	-	-	-	-
COc1ccc(Cc2nnc(NC(=O)Cn3cnc4c3c(=O)n(C)c(=O)n4C)s2)cc1	.	.	-	.	.
Cc1ccc2c(c1)C1CN(C)CCC1N2CC(=O)N(C)c1ccccc1 (stereo unspecified)	-	-	-	-	-
SMILES	CYP2C19 act	CYP2C9 act	Cav3 T inh	CYP2C9 inh	CYP2C19 inhib
CCOC(=O)N1CCN(C(=O)Cn2nc(C)c3sc4ccccc4c3c2=O)CC1	-	-	-	-	-
Cc1ccc(-c2noc(C3CCCN(C(=O)c4ccc(F)cc4F)C3)n2)cc1 (stereo unspecified)	-	-	-	-	-
O=S(=O)(/C=C/c1ccccc1)Oc1ccccc1	-	-	-	-	79
Cc1ccc(/C=N/n2cnnc2)s1	-	-	-	-	-
Clc1ccc(-n2ncc3c(NCc4cccs4)ncnc32)cc1	.	.	-	.	.
CCCOC(=O)c1ccc(Oc2c(-c3ccc(O)cc3O)n[nH]c2C)cc1	-	-	-	97.5	87.4
CCN(CC)CCN(Cc1cc2cc(C)ccc2[nH]c1=O)C(=O)Nc1ccccc1OC	-	-	-	-	-
O=c1ccc(/C=C/c2ccccc2)nn1Cc1ccccc1Cl	-	-	-	51.9	-
Cc1ccc(CSc2nc3ccccc3c(=O)n2Cc2ccco2)cc1	.	.	-4.6	.	.
